# Methyltransferases = Primary Screen for Target Class Profiling of Small Molecule Inhibitors of Methyltransferases | purified enzyme, MTase-Glo SAH luminescence; stronger effect = lower value | calls only at 40 µM | 25,000 compounds, 3.9% hits; call rule not given here
#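 Each enzyme was assayed with SAM and its substrate. SAH formation detected by MTase-Glo luminescence; single-point 40 uM screen[…].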
# MTase-Glo ctr = inhibits MTase-Glo coupling enzymes without methyltransferase; Potency, µM (top dose mostly 57.3 µM), without a hit: at the highest dose activity change, negative = inhibition, hits mostly inhibitors; 180 compounds, 6% hits; AID 1745851; shares compounds with Methyltransferases; MTase-Glo coupled enzymes, SAH conversion luminescence, no MTase; active means well fitted inhibition curve with a large enough effect; inconclusive means small, poorly fitted or top-dose-only effect; further: potency means the concentration at half of the fitted maximal effect
# An asterisk follows results filed as active; i = inactive; ? = inconclusive; + = active, no number; [ ] = remark or other dose. Many of the other results were omitted from the sample, so hits are more common in it than they were. On the % scale 0 is the no-effect control and ±100 the full control effect.
SMILES,Methyltransferases,others
NC(Cc1cc(O)c(O)cc1O)C(=O)O (stereo unspecified),+,
COc1cccc(CNC(=O)N2Cc3ccccc3-n3cccc3C2c2ccc(OC)c(OC)c2)c1 (stereo unspecified),i,
CCOc1ccc(C2c3cccn3-c3ccccc3CN2C(=O)Nc2cccc(Cl)c2)cc1 (stereo unspecified),i,
Cc1ccc(NC(=O)N2Cc3ccccc3-n3cccc3C2c2ccc(N(C)C)cc2)cc1Cl (stereo unspecified),i,
O=C(Nc1cccc(Cl)c1)N1Cc2ccccc2-n2cccc2C1c1cccs1 (stereo unspecified),i,
CN(C)c1ccc(C2c3cccn3-c3ccccc3CN2C(=O)Nc2ccc3c(c2)OCCO3)cc1 (stereo unspecified),i,
CCCN1CC[C@@H]2c3cc(O)ccc3CC[C@@H]21,+,
CCOc1ccccc1NC(=O)N1Cc2ccccc2-n2cccc2C1c1cccc(Cl)c1 (stereo unspecified),i,
CN(CCc1ccccn1)C[C@H]1CN2CC[C@H]1C[C@@H]2CNC(=O)Nc1ccsc1,+,MTase-Glo ctr=-3.8%[85.7 µM]
COCCCNC(=O)N1Cc2ccccc2-n2cccc2C1c1cccc(Cl)c1 (stereo unspecified),i,
Cc1ccccc1C1c2cccn2-c2ccccc2CN1C(=O)Nc1ccccc1Br (stereo unspecified),i,
Cc1c(Cl)cccc1NC(=O)N1Cc2ccccc2-n2cccc2C1c1ccc(N(C)C)cc1 (stereo unspecified),i,
Cc1ccc(NC(=O)N2Cc3ccccc3-n3cccc3C2c2ccc(N(C)C)cc2)c(C)c1 (stereo unspecified),i,
CCCCCOc1cc2c(cc1-c1cc(/C=C/C(=O)O)ccc1O)C(C)(C)CCC2(C)C,+,
CCC1c2cccn2-c2ccccc2CN1C(=O)Nc1ccccc1Cl (stereo unspecified),i,
O=C(Nc1ccccc1Br)N1Cc2ccccc2-n2cccc2C1c1ccccc1 (stereo unspecified),i,
CCOc1ccc(C2c3cccn3-c3ccccc3CN2C(=O)Nc2ccc3c(c2)OCCO3)cc1 (stereo unspecified),i,
CCCN(CCC)C1CCc2cccc(O)c2C1 (stereo unspecified),i,
CCOc1ccc(C2c3cccn3-c3ccccc3CN2C(=O)NCc2ccco2)cc1 (stereo unspecified),i,
CC(C)[C@@H](CN1CC[C@@](C)(c2cccc(O)c2)[C@@H](C)C1)NC(=O)[C@H]1Cc2ccc(O)cc2CN1,i,
CCOc1ccc(C2c3cccn3-c3ccccc3CN2C(=O)NCc2ccccc2)cc1 (stereo unspecified),i,
CC(C)C1c2cccn2-c2ccccc2CN1C(=O)Nc1ccc(F)c(Cl)c1 (stereo unspecified),i,
CCOCCCNC(=O)N1Cc2ccccc2-n2cccc2C1c1ccccc1Cl (stereo unspecified),i,
CC(=O)c1cccc(NC(=O)NC[C@H]2C[C@@H]3CCN2C[C@@H]3c2cc(-c3ccc(F)cc3)nc(C)n2)c1,+,MTase-Glo ctr=?
O=C(Nc1cc(F)ccc1F)N1Cc2ccccc2-n2cccc2C1c1ccccc1 (stereo unspecified),i,
SMILES,Methyltransferases,others
CCOc1ccc(C2c3cccn3-c3ccccc3CN2C(=O)Nc2cc(C)ccc2OC)cc1 (stereo unspecified),i,
CCc1ccc(C2c3cccn3-c3ccccc3CN2C(=O)Nc2ccc(C)cc2C)cc1 (stereo unspecified),i,
CCOc1ccc(C2c3cccn3-c3ccccc3CN2C(=O)Nc2cc(Cl)ccc2OC)cc1 (stereo unspecified),i,
CN(N=O)c1ccc(O)c(O)c1,+,
COc1ccc(OC)c(NC(=O)N2Cc3ccccc3-n3cccc3C2c2ccccc2C)c1 (stereo unspecified),i,
C=C[C@H]1CN2CC[C@H]1C[C@@H]2[C@@H](O)c1ccnc2ccccc12,i,
Cc1ccccc1C1c2cccn2-c2ccccc2CN1C(=O)Nc1ccc(F)cc1 (stereo unspecified),i,
COc1ccc(C2c3cccn3-c3ccccc3CN2C(=O)Nc2cc(Cl)ccc2OC)cc1 (stereo unspecified),i,
CN(C)c1cc2c(cc1Sc1nc3c(N)nccc3n1CCNCC(C)(C)C)OCO2,+,
COc1ccc(C2c3cccn3-c3ccccc3CN2C(=O)NC2CCCC2)cc1OC (stereo unspecified),i,
NC(=O)c1ccc(N2CC3CCC(C2)N3CC(F)(F)F)nn1,+,MTase-Glo ctr=4.1%
CCOC(=O)CNC(=O)N1Cc2ccccc2-n2cccc2C1c1ccc(OC)c(OC)c1 (stereo unspecified),i,
Cc1nc(-c2ccccc2)cc([C@H]2CN3CC[C@H]2C[C@@H]3CNS(C)(=O)=O)n1,i,
COc1ccc(C2c3cccn3-c3ccccc3CN2C(=O)Nc2cc(C)ccc2C)cc1 (stereo unspecified),i,
COc1ccccc1NC(=O)N1Cc2ccccc2-n2cccc2C1c1ccc(C)cc1 (stereo unspecified),i,
O=C(Nc1cccc(Cl)c1)N1Cc2ccccc2-n2cccc2C1c1ccc(F)cc1 (stereo unspecified),i,
COc1ccc(C2c3cccn3-c3ccccc3CN2C(=O)Nc2cc(F)ccc2F)cc1OC (stereo unspecified),i,
COc1ccccc1NC(=O)N1Cc2ccccc2-n2cccc2C1c1ccccc1C (stereo unspecified),i,
Cc1nccc2c1[nH]c1ccccc12,i,
CCCN(CCC)[C@@H]1CCc2ccc(O)cc2C1,i,
CCOc1ccc(C2c3cccn3-c3ccccc3CN2C(=O)Nc2cccc(Cl)c2C)cc1 (stereo unspecified),i,
COc1ccc(C2c3cccn3-c3ccccc3CN2C(=O)Nc2cccc(C)c2)cc1OC (stereo unspecified),i,
C=C[C@H]1[C@H](O[C@@H]2O[C@H](CO)[C@@H](O)[C@H](O)[C@H]2O)OC=C2C(=O)OCC[C@H]21,i,
CCCN1CCc2cc(O)cc3c2[C@H]1Cc1ccc(O)c(O)c1-3,+,
CC(N)c1cccc(Cl)c1Cl (stereo unspecified),+,
COc1ccc(-c2cc([C@H]3CN4CC[C@H]3C[C@@H]4CN)nc(C)n2)cc1OC,+,MTase-Glo ctr=-6.2%[85.7 µM]

# Bioassay records deposited in PubChem by National Center for Advancing Translational Sciences (NCATS).
